# Rab9 promoter act: qHTS Assay for Rab9 Promoter Activators. Potency, µM (top dose mostly 9.22 µM), for inactives: at the top dose activation, negative = inhibition, actives largely listed as activators. actives 2.8% (n = 320,000). Huh7 Rab9 promoter-luciferase reporter, luminescence, 24 h; also: % of control where 0% means no effect; nearly all actives have a fitted effect of over 60% in size
#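 Measured in stably transfected Huh7 cells bearing a Rab9 promoter–luciferase construct: 24 h compound treatment at 37 °C, followed by luminescence detection.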
# FLuc modulator: qHTS profiling assay for firefly luciferase inhibitor/activator using purifed enzyme and Km concentrations of substrates (counterscreen for miR-21 project); Luciferin 4-monooxygenase (Photinus pyralis), P08659; purified FLuc, Km substrates, luminescence inhibition; Potency, µM (highest dose often 57.5 µM), for the others: top-dose activity change, negative = inhibition, hits mostly inhibitors; actives 6.9% (n = 360,000);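 also: plate controls were vehicle for no effect and reference inhibitor for full effect; nearly all actives have a fitted effect of over 55% in size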
# Target sequence (P08659 whole entry, looked up): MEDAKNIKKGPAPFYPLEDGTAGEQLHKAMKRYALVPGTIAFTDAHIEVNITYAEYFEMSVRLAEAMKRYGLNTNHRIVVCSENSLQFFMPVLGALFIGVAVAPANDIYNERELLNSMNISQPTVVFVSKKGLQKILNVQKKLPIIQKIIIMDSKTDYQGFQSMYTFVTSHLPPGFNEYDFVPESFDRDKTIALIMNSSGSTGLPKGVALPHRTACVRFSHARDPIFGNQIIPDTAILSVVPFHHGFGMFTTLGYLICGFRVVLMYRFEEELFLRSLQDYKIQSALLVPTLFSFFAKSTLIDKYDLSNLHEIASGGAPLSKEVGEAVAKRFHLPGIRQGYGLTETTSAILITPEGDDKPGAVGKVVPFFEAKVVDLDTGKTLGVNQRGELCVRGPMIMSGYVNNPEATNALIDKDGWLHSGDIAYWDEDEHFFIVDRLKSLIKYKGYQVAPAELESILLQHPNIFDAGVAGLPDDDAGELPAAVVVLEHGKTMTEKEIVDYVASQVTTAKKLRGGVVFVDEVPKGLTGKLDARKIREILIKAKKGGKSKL
#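 Biochemical qHTS of compounds, final roughly 60 µM downward over six points, against 10 nM purified firefly luciferase using Km concentrations of substrates (10 uM D-luciferin, 10 uM ATP) in Tris acetate pH 7.5 buffer; luminescence output.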
# NPC1 prom act: qHTS Assay for NPC1 Promoter Activators | Huh7 NPC1 promoter luciferase reporter, 24 h | actives 2.4% (n = 320,000) | Potency, µM (highest dose often 9.22 µM), for the others: at the top dose activation, most hits filed as activators | AID 485313, 2010; also: % of control where 0% means no effect; nearly all actives have a fitted effect of over 60% in size
#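 Huh7 reporter cells (NPC1 promoter driving luciferase) are dosed with compound for 24 h at 37 °C, 5% CO2; luciferase detection reagent is then added and luminescence measured after 10 min at ambient temperature.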
# SMN2 splice up: qHTS Assay for Enhancers of SMN2 Splice Variant Expression; actives 2.8% (n = 210,000); HEK293 SMN2-luciferase splicing reporter, luminescence, 30-36 h; Potency, µM (doses to about 46.1 µM), without a hit: top-dose activity change, positive = activation, usual class: activators; AID 1458, 2008; also: % of control where 0% means no effect; nearly all actives have a fitted effect of over 55% in size
#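 HEK293 cells carry an SMN2 […]–luciferase reporter in which exon 7 inclusion puts luciferase in frame. Cells were plated 10-12 h before compound addition, then incubated 30-36 h at 37C. ONE-Glo luminescence was read; sodium butyrate at 4.5 mM final served as control.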
# ELG1 genotoxic: qHTS screen for small molecules that induce genotoxicity in human embryonic kidney (HEK293T) cells expressing luciferase-tagged ELG1; actives 1.3% (n = 330,000); HEK293T ELG1-luciferase reporter, luminescence, 16 h; Potency, µM (titrated, usually from 46 µM), for inactives: at the top dose activity change, positive = activation, actives largely listed as activators; also: % of control where 0% means no effect; nearly all actives have a fitted effect of over 60% in size
#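 HEK293T cells expressing luciferase-tagged ELG1 were treated with compound or DMSO for 16 hr at 37°C. Luciferase activity was then read after 30 min with ONE-Glo at room temperature; rising signal flags genetic stress.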
# KinaseGlo FLuc: Counterscreen for Luciferase (Kinase-Glo TM) Inhibition; actives 0.28% (n = 200,000); Luciferin 4-monooxygenase (Photuris pensylvanica), Q27757; AID 1379, 2008; Kinase-Glo luciferase, ATP luminescence, 8 min; Potency, µM (top dose mostly 38.3 µM), without a hit: at the highest dose activity change, negative = inhibition, actives largely listed as inhibitors; also: % is scaled to controls: 0 for no effect and ±100 for the full control effect; nearly all actives have a fitted effect of over 60% in size
#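 Luminescence was the read-out, taken after 8-minute incubation at ambient temperature. Luciferase turned over luciferin with 10 uM ATP in imidazole pH 7.2 buffer containing KCl, MgCl2, Tween 20 and BSA.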
# Active calls of the source: *; ? = inconclusive; / = no result given; [ ] = another dose, or the depositor's remark. This is a sample that favours compounds with a hit; in the whole collection about 7.4% have one here. Calls follow the shape of the dose curve; as a rule, active = well fitted curve in the direction sought with a large enough effect; inconclusive = small, poorly fitted or top-dose-only effect, or another doubt; inactive = no such curve, though single readings can be large; an effect the other way counts as inactive or inconclusive. Potency is read from the fitted curve at half-maximal effect.
SMILES,Rab9 promoter act,FLuc modulator,NPC1 prom act,SMN2 splice up,ELG1 genotoxic,KinaseGlo FLuc
Cc1cc(NC(=O)Cc2ccsc2)ccc1Br,23%,17µM*,22%,/,2%,/
O=C(Oc1ccccc1Cl)c1cc(-c2ccc3c(c2)OCCO3)on1,/,2.7µM*,/,/,/,/
COc1cc(C=C2C(=O)OC(C)(C)OC2=O)ccc1OCC(=O)Nc1ccccc1,-8%,11µM*,-3%,14%,?,4%
C=CCn1cnc2scc(-c3ccc(C)cc3)c2c1=O,-6%,2%,1%,-29%,0%,0%
CC1(C)Cc2c(sc(NC(=S)NC(=O)c3ccccc3)c2C(=O)O)CO1,7%,?,2%,2%,-1%,-2%
Clc1ccsc1-c1csc(-c2cccnc2)n1,?,11µM*,16%,13%,?,-4%
COc1ccccc1OCCNC(=O)c1cc(F)c(F)cc1Cl,0%,?,1%,22%,3%,-3%
CCn1c2ccc(C)cc2c2nc3cc(C(=O)O)ccc3nc21,?,27µM*,19%,14%,?,-1%
Cc1ccc(O)c(C(=O)c2cc(C#N)c(=O)n(-c3nccs3)c2)c1,-1%,-12%,-2%,/,-3%,3%
C/C(=N\NC(=O)c1ccccc1O)c1ccc(Br)s1,?,3.8µM*,?,1.6µM*,5%,-28%
Cc1cc(C)c(C#N)c(SCC(=O)Nc2ccccc2C#N)n1,/,3%,/,/,/,/
Fc1ccccc1N1CCN(c2cnc3ccccc3n2)CC1,/,2.1µM*,/,2.8µM*,/,-3%
O=C(Nc1ccc(Br)cc1)c1ccc2c(c1)OCO2,0.71µM*,2.1µM*,1µM*,/,8.2µM*,/
CC(C)(C)NCc1cccn1-c1sc2c(c1C#N)CCCC2,0%,2%,0%,-16%,-5%,0%
Cc1oc(-c2ccc3c(c2)OCCO3)cc1C(=O)NCC(=O)O,-6%,-3%,-5%,/,-7%,-2%
Cc1ccc(NC(=S)c2nc3ccccc3s2)cc1,2.8µM*,0.95µM*,1.3µM*,?,10%,-7%
Cc1ccc(C(=O)Nc2ccccc2C(=O)NC(C(=O)O)C(C)C)cc1 (stereo not given),?,11µM*,?,13µM*,?,0%
O=C(CN1C(=O)COc2ccc(S(=O)(=O)NC3CCCC3)cc21)NCc1ccc(Cl)cc1,/,-3%,/,/,/,/
Cc1ccccc1OCC(=O)Nc1ccccc1CO,-6%,?,14%,20%,1%,1%
Cc1ccccc1Nc1nc(N)c2ccccc2n1,0.5µM*,1.7µM*,0.71µM*,3.5µM*,?,13µM*
O=C(O)Cc1ccc(NC(=O)Nc2ccc3c(c2)OCO3)cc1,?,9.5µM*,26%,/,?,/
CCc1ccc(NS(=O)(=O)c2ccc(NC(=O)N3CCCC3)cc2)cc1,/,2%,/,/,/,/
CCc1ccc(S(=O)(=O)Nc2ccc(-c3ccc(N4CCCC4)nn3)cc2)cc1,/,1%,/,/,/,/
Cc1c(NC(=O)C(C)N2C(=O)C3CCCCC3C2=O)c(=O)n(-c2ccccc2)n1C (stereo not given),-3%,1%,-2%,-1%,1%,2%
O=C(CCCc1ccccn1)c1ccccc1,/,/,/,2.8µM*,/,-3%[7.66 µM]
SMILES,Rab9 promoter act,FLuc modulator,NPC1 prom act,SMN2 splice up,ELG1 genotoxic,KinaseGlo FLuc
O=C(Nc1ccccc1Cl)c1ccc(COc2ccc3c(c2)CCC3)cc1,?,-14%,?,6.3µM*,?,0%
COc1c(C)cccc1C(=O)Nc1ccc(OCC(=O)N2CCOCC2)cc1C,-20%,13µM*,-10%,/,16%,/
Cc1ccc(/C=C/C(=O)Nc2ccc(S(=O)(=O)Nc3cc(C)nc(C)n3)cc2)cc1,-1%,11µM*,3%,/,1%,/
CCC1CCCCN1CCCNC(=O)Cn1ncn2nc(-c3ccc(OC)cc3)cc2c1=O (stereo not given),?,24µM*,0%,/,?,/
CCCCC(=O)OCC(=O)Nc1ccc(SC(F)F)cc1,4%,21µM*,2%,-5%,2%,1%
CCc1cc2c(=O)n(-c3ccc(Br)cc3)cnc2s1,2.5µM*,?,2.5µM*,5µM*,?,-4%
COc1cc(SC)ccc1C(=O)NCCc1ccccc1,3.5µM*,6µM*,3.5µM*,10µM*,?,-3%
CC1CCC(NC(=O)CCNC(=O)c2ccc(Br)cc2)CC1 (stereo not given),2.5µM*,?,4.5µM*,/,?,/
Cc1ccc(Nc2nc(CSc3n[nH]c(N)n3)cs2)cc1,2.2µM*,1.3µM*,1.1µM*,/,?,/
COc1ccc(NS(=O)(=O)c2ccc3c(c2)CCCN3C(=O)C2CCC2)cc1OC,/,-5%,/,/,/,/
O=c1cc(-c2cc3ccccc3oc2=O)c2ccc(O)cc2o1,/,/,/,-2%,/,2%
CC1Cc2ccccc2N1C(=O)CN1CCN(Cc2ccccc2)CC1 (stereo not given),5%,2%,-1%,/,-3%,/
COc1ccc(-n2cnnc2SCC(=O)c2cc(C)n(Cc3cccs3)c2C)cc1,-1%,?,1%,6%,-4%,5%
Cc1cc(C(=O)Nc2ccccc2C(=O)O)ccc1NC(=O)COc1cccc(C)c1C,14%,6µM*,16%,/,29%,/
Cc1ccc(/C=C/C(=O)c2ccc([N+](=O)[O-])o2)cc1,-38%,?,-32%,/,-9%,/
Fc1ccc(F)c(C2=NNC(=Nc3ccccc3F)SC2)c1,30%,12µM*,?,-22%,?,-17%
Cc1cc(-n2c(C)cc(C(=O)COc3cccnc3[N+](=O)[O-])c2C)no1,11%,-7%,6%,/,3%,/
CSc1ccc(Cl)c(C(=O)Nc2ccc(Cl)cn2)c1,-11%,-10%,-13%,/,-4%,-1%
COc1ccc(OC)c(CNc2ncc(-c3ccc(Cl)cc3)n2C)c1,/,-2%,/,0%,/,/
COc1ccc(N2CCN(C3CCCN(C(=O)CN4CCCC4=O)C3)CC2)cc1 (stereo not given),-5%,0%,1%,/,-1%,/
COc1cc(C=O)ccc1OCc1cccc(Br)c1,-6%,7.6µM*,-3%,14µM*,?,3%
C/C(=N\Nc1cc(C)nc(-c2ccccc2O)n1)c1ccccc1,-3%,9.5µM*,-1%,-21%,-8%,-12%

# Screens as filed in PubChem BioAssay.
